# Experimental data as given in PubChem BioAssay (NCATS).
# Several values for one entry are separate records, joined by “and”; a condition that tells them apart may be missing. Equal entries are not always repeated. Records with an inconclusive call do not appear. Activity calls are given as the source filed them. Calls follow the shape of the dose curve; as a rule, active = well fitted inhibition curve with a large enough effect; inconclusive = small, poorly fitted or top-dose-only effect; inactive = flat fitted curve, though single readings scatter.
# Molecular target: Voltage-gated inwardly rectifying potassium channel KCNH2 (Homo sapiens) (UniProt Q12809)
# Sequence (Q12809 whole entry, looked up): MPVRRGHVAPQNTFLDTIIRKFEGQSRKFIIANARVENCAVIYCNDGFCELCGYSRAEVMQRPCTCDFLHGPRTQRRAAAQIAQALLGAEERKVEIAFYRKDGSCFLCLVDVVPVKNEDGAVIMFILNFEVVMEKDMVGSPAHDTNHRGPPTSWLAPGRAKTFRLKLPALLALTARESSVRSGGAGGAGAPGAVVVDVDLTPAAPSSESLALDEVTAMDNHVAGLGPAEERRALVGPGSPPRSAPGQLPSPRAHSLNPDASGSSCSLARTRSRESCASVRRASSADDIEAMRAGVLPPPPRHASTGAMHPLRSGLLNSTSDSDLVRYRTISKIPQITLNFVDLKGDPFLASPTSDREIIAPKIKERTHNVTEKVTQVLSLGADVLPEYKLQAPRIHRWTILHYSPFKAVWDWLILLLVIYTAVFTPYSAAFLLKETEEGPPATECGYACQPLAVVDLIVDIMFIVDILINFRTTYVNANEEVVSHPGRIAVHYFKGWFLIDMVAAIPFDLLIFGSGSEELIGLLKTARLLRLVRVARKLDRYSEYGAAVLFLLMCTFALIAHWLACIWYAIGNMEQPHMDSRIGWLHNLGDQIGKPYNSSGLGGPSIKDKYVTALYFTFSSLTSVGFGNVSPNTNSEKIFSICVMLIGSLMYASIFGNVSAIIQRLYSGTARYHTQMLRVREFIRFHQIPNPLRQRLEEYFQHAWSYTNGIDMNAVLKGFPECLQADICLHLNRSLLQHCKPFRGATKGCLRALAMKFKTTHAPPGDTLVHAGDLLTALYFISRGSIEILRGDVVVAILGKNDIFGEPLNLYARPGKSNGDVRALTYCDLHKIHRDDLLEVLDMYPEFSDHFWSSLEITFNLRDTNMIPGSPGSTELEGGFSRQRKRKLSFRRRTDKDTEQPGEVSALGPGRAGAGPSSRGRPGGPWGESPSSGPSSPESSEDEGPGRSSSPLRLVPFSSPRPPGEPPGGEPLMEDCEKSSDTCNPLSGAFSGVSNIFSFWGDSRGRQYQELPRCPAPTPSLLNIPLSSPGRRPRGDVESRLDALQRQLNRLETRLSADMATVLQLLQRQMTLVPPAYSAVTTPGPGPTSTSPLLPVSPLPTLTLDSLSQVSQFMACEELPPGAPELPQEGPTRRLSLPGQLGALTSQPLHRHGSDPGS
# Test: qHTS Assay for Small Molecule Inhibitors of the Human hERG Channel Activity (AID 588834);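 also: lower thallium flux fluorescence means stronger hERG block; nearly all actives have a fitted effect of over 50% in size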; also: potency is read from the fitted curve at half-maximal effect; as to activity change, negative = inhibition: top concentration of the series differs between compounds; % is scaled to controls: 0 for no effect and ±100 for the full control effect
# Conditions: U2OS BacMam hERG, FluxOR thallium flux fluorescence; series mostly up to 46.1 µM; activity change, negative = inhibition: at the top concentration
# Summary of the method: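 U2OS cells transduced with hERG via BacMam (MOI ~100), plated 2000/well, loaded with FluxOR thallium dye, compound ~10 min, then stimulation buffer; fluorescence decrease read kinetically; AC50 from Hill fits.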
Compound,"activity change, negative = inhibition",Potency
[O-][n+]1cccc(CO)c1,26.7% (inactive),
CC(=O)Oc1c(C)c(C)c2c(c1C)CC[C@@](C)(CCC[C@H](C)CCC[C@H](C)CCCC(C)C)O2,,inactive
CC(C)C(=O)c1c(C(C)C)nn2ccccc12,2.82% (inactive),
CC1CC(OC(=O)C(O)c2ccccc2)CC(C)(C)N1C (configuration not stated),-3.28% (inactive),
N[C@H]1C(O)O[C@H](CO)[C@@H](O)[C@@H]1O (some centres not stated),-10.5% (inactive),
CN(N=O)C(=O)N[C@@H]1[C@@H](O)[C@H](O)[C@@H](CO)O[C@@H]1O,-6.62% [at 20.6 µM] (inactive),
CCN(CC)CCCC(C)Nc1c2ccc(Cl)cc2nc2ccc(OC)cc12 (configuration not stated),,14.1 µM (active) and 11.2 µM (active)
C[C@@H]1CC[C@@]2(OC1)O[C@H]1C[C@H]3[C@@H]4CC[C@H]5C[C@@H](O)CC[C@]5(C)[C@H]4CC(=O)[C@]3(C)[C@H]1[C@@H]2C,12.2% [at 20.6 µM] (inactive),
CC1(C)Oc2ccc(C#N)cc2[C@@H](N2CCCC2=O)[C@@H]1O,-4.12% (inactive),
Nc1cc(=O)[nH]c(N)n1,2.57% (inactive),
CS(=O)(=O)c1ccc([C@@H](O)[C@@H](CF)NC(=O)C(Cl)Cl)cc1,2.35% [at 20.6 µM] (inactive),
CCN(CC)C(C)CN1c2ccccc2Sc2ccccc21 (configuration not stated),,7.94 µM (active)
Cc1ncc([N+](=O)[O-])n1CC(O)CCl (configuration not stated),-4.49% [at 20.6 µM] (inactive),
COc1ccc2cc1Oc1cc3c(cc1OC)CC[N+](C)(C)[C@H]3Cc1ccc(cc1)Oc1c(OC)c(OC)cc3c1[C@@H](C2)[N+](C)(C)CC3,5.18% (inactive),
C[C@H]1O[C@H](O[C@H]2[C@H](O)[C@@H](O)[C@@H](O[C@H]3[C@H](O)[C@@H](O)[C@H](O)O[C@@H]3CO)O[C@@H]2CO)[C@H](O)[C@@H](O)[C@@H]1N[C@H]1C=C(CO)[C@@H](O)[C@H](O)[C@H]1O,8.07% (inactive),
CC1(C)S[C@@H]2[C@H](NC(=O)Cc3ccccc3)C(=O)N2[C@H]1C(=O)O (tested in a mixture with another compound),4.24% (inactive),
CC(C)NC[C@H](O)c1ccc(O)c(O)c1,,inactive
C[C@@H](O)[C@H](N)C(=O)O,-5.85% (inactive),
C=CCn1c(=O)n([C@@H]2O[C@H](CO)[C@@H](O)[C@H]2O)c2nc(N)[nH]c(=O)c21,22.1% (inactive),
C[C@]12CC[C@@H]3c4ccc(O)cc4CC[C@H]3[C@@H]1CC[C@@H]2OC(=O)CCC1CCCC1,-24.8% (inactive),
CC(CN(C)C)CN1c2ccccc2CCc2ccccc21 (configuration not stated),,7.08 µM (active)
CCN(CC)C(=O)Nc1ccc(OCC(O)CNC(C)(C)C)c(C(C)=O)c1 (configuration not stated),6.3% (inactive),
O=c1[nH]cnc2c1ncn2[C@@H]1O[C@H](CO)[C@@H](O)[C@H]1O,0.539% (inactive),

# Molecular target: Luciferin 4-monooxygenase (Photinus pyralis) (UniProt P08659)
# Sequence (P08659 whole entry, looked up): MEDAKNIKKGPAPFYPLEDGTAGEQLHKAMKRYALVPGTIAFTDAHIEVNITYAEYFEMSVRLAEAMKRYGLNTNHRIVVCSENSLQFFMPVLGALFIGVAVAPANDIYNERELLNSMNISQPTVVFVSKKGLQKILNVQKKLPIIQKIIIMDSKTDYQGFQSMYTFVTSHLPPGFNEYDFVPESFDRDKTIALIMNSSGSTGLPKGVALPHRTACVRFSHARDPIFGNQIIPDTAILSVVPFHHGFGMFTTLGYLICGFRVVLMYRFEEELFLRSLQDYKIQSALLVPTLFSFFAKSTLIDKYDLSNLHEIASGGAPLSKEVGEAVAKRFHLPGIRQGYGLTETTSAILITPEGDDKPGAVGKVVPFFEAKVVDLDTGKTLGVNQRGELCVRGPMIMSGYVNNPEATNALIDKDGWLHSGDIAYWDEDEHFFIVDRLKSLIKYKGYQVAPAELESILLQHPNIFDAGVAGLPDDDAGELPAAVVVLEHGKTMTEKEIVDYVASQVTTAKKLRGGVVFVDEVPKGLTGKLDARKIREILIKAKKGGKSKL
# Test: Biochemical firefly luciferase enzyme assay for NPC (AID 624030);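 also: purified P. pyralis luciferase at 10 nM with luciferin and ATP substrate; 0% = DMSO and -100% = full luciferase inhibition by PTC124 control; nearly all actives have a fitted effect of over 70% in size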
# Conditions: purified P. pyralis luciferase, luminescence, 5 min; series mostly up to 58.6 µM; activity change, negative = inhibition: at the top concentration
# Summary of the method: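 Purified P. pyralis luciferase at 10 nM in 50 mM Tris Acetate (final), luminescence read within 5 minutes of enzyme addition to compounds. Activity normalised to PTC124 versus DMSO; concentration-response curves classed by r2, magnitude and activity.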
row,Compound,"activity change, negative = inhibition"
1,[O-][n+]1cccc(CO)c1,-1.99% (inactive)
2,CC(=O)Oc1c(C)c(C)c2c(c1C)CC[C@@](C)(CCC[C@H](C)CCC[C@H](C)CCCC(C)C)O2,1% (inactive)
3,CC(C)C(=O)c1c(C(C)C)nn2ccccc12,-4% (inactive)
4,Nc1cc(=O)[nH]c(N)n1,0.248% (inactive)
